From PubChem BioAssay AID912 (National Center for Advancing Translational Sciences (NCATS), 2007)
“And” between values parts separate entries of the source, which are not always exact repeats. Equal values may be shown once. About 470 (0.67%) of roughly 70,000 compounds were called active. Not shown: some 18% with an inconclusive outcome. Calls come from the whole dose curve. Shown is part of a subset that was picked to be rich in actives. The source holds several records for some structures; these can differ, active in one and inactive in another.

Assay: qHTS Assay for Anthrax Lethal Toxin Internalization; note: nearly all actives have a fitted effect of over 50% in size
Settings: Cells, FRET ratio (460/530); series mostly up to 40 µM; activity change, negative = inhibition: at the top concentration
% is set by controls: 0 for no effect and ±100 for the full control effect; potency is the fitted concentration of half-maximal effect.

| Structure (SMILES) | activity change, negative = inhibition | Potency |
| --- | --- | --- |
| C[N+](C)(CCCCCC[N+](C)(C)CCCN1C(=O)c2cccc3cccc(c23)C1=O)CCCN1C(=O)c2cccc3cccc(c23)C1=O | 12.5% (inactive) | – |
| CN1[C@@H]2CC[C@H]1CC(OC(=O)c1cc(Cl)cc(Cl)c1)C2 (stereo partly drawn) | – | inactive and 15.8 µM (active) |
| CCOC(=O)C1CCc2nc3ccccc3c(=O)n21 (stereo not drawn) | 5.34% (inactive) | – |
| O=C(COc1ccc2oc3c(c2c1)CCCC3)Nc1ccccn1 | -10.7% (inactive) | – |
| C[C@H]1CC[C@H](C(=O)O)N[C@@H]1c1ccc(C#Cc2ccccc2)cc1 | 0.0911% [at 1.6 µM] (inactive) | – |
| COCCn1c(=O)c(C)nc2cnc(N(C)C)nc21 | -9.51% (inactive) | – |
| CC(C)C[C@H](NC(=O)NCCc1ccc(Cl)cc1)C(=O)O | 2.75% (inactive) | – |
| O=C(Cl)c1ccc([N+](=O)[O-])cc1 | -9.99% (inactive) | – |
| CN1CCN(CCCNC(=O)c2cc3c(=O)oc4ccccc4c3s2)CC1 | -6.55% (inactive) | – |
| c1ccc2c(c1)[I+]c1ccccc1-2 | – | 15.8 µM (active) |
| CC(=O)Oc1ccccc1C(=O)Nc1ncc([N+](=O)[O-])s1 | – | 1.26 µM (active) |
| c1ccc(Oc2ccccc2)cc1 | 12% (inactive) | – |
| CC1(C)Cc2ccccc2-c2nc(CN3CCOCC3)[nH]c(=O)c21 | -0.761% (inactive) | – |
| CO[C@H]1COC(=O)[C@@H](C)NC(=O)C/C=C\[C@@H](C)[C@H](OC)COC(=O)C/C=C\[C@@H]1C | 5.17% [at 8 µM] (inactive) | – |
| C/C=C1\C(=O)C[C@@H]2[C@@H]3CCC4=CC(=O)CC[C@@]4(C)[C@H]3CC[C@@]12C | -8.2% (inactive) | – |
| O=C1C[C@@H](O)[C@@H](O)[C@H]2[C@@H]3C(=O)N(Cc4ccc5c(c4)OCO5)C(=O)[C@@H]3CC[C@H]12 | 3.37% [at 8 µM] (inactive) and -9.87% [at 8 µM] (inactive) | – |
| CC(C)CO/N=C1/C[C@@H](O)[C@@H](O)[C@@H]2[C@@H]3C(=O)N(C[C@@H]4CCCO4)C(=O)[C@H]3CC[C@@H]12 | 0.14% [at 8 µM] (inactive) | – |
| CC(C(=O)O)N1C(=O)c2cccc3cccc1c23 (stereo not drawn) | -8.16% (inactive) | – |
| C/C(CCN1CCCCc2nc(C)c(C)cc21)=N\O[C@@H](C)c1cn([C@@H]2COC[C@@H]2O)nn1 | 16% [at 8 µM] (inactive) | – |
| CCC[C@@H]1C[C@@]1(CCC)C(NC(=O)c1ccc(-c2ccccc2)cc1)c1cccc(Cl)c1 (stereo partly drawn) | -10.9% (inactive) | – |
| O=C(O)COc1c(Cl)cc(Cl)c2cccnc12 | 10.5% [at 8 µM] (inactive) | – |
| CC1=C(C(=O)OCc2ccccc2)C(c2ccc(C(F)(F)F)cc2)NC(=O)N1CCCCCC(=O)O (stereo not drawn) | 10.5% (inactive) | – |
| O=C(Nc1ccccc1-c1nnn(CC(=O)N2CCN(c3ccccc3)CC2)n1)c1cccs1 | inactive | – |
| C1CCC2OC2C1 (stereo not drawn) | -1.8% (inactive) | – |

| Structure (SMILES) | activity change, negative = inhibition | Potency |
| --- | --- | --- |
| O=C(Cl)c1ccccc1[N+](=O)[O-] | -11.9% (inactive) | – |
| Cc1cccc(C(=O)O)c1[N+](=O)[O-] | 4.62% (inactive) | – |
| COc1ccc2c(=O)cc(-c3ccccc3)oc2c1O | 0.763% (inactive) | – |
| Cc1ccc(S(=O)(=O)NC(=O)NN2C[C@H]3CCC[C@@H]3C2)cc1 | -1.11% [at 3.58 µM] (inactive) | – |
| c1cncc(-c2nc(N3CCNCC3)c3ccccc3n2)c1 | 0.183% (inactive) | – |
| COC(=O)NC(c1ccccc1)[C@]1(C(C)=O)CCCC1=O (stereo partly drawn) | -2.74% [at 8 µM] (inactive) | – |
| Cc1ccccc1S(=O)(=O)Cc1ccc(C(=O)NCCN2CCCCC2C)o1 (stereo not drawn) | -12.4% (inactive) | – |
| CC(=O)CC(C)C | 3.44% (inactive) | – |
| CC(N)=NCc1cccc(CN)c1 | 2.64% (inactive) | – |
| C=C(C)C1CC=C(C)C(O)C1 (stereo not drawn) | -3.62% (inactive) | – |
| CO[C@H]1COC(=O)[C@H](Cc2ccccc2)NC(=O)C/C=C\[C@@H](C)[C@H](OC)COC(=O)C/C=C\[C@@H]1C | 30% [at 8 µM] (inactive) | – |
| COCCNC(=O)COc1ccc(C)c(C)c1 | -6.37% (inactive) | – |
| COc1cccc([C@H]2Oc3ccc(OC)cc3/C(=N\OCC[C@@H]3C=C[C@H](OC(C)=O)[C@H](COC(C)=O)O3)[C@@H]2O)c1 | -2.18% [at 8 µM] (inactive) | – |
| COc1ccc2[nH]cc(CCNc3ncnc4ccc(-c5ccccc5CN(C)C)cc34)c2c1 | inactive | – |
| O=C(CC(Cc1ccccc1)C(=O)O)NCCc1ccc2c(c1)OCO2 (stereo not drawn) | -0.491% (inactive) | – |
| CCOC(=O)c1[nH]c2ccc(OC)cc2c1NC(=O)N1CCOCC1 | -8.81% (inactive) | – |
| Cc1cc(N2CCCCC2)nc2ccc(Cc3ccc4nc(N5CCCCC5)cc(C)c4c3)cc12 | 3.79% [at 8 µM] (inactive) | – |
| COCCn1c(=O)c(-c2cc(F)cc(F)c2)nc2cncnc21 | 3.07% (inactive) | – |
| Cc1ccc(Br)cc1 | -9.02% (inactive) | – |
| COc1ccc(N)c(C)c1 | 1.73% (inactive) | – |
| Brc1cc(Br)c(Oc2cc(Br)c(Br)cc2Br)cc1Br | – | 1 µM (active) |
| CCC[C@@H]1C[C@@]1(CCC)[C@@H](NC(=O)c1ccccc1)c1ccc(C(=O)OC)cc1 | -19.3% (inactive) | – |
| Cc1cc(C(=O)O)ccc1[N+](=O)[O-] | -3.62% (inactive) | – |
| CN(C)CCCn1c2ccccc2c2cnccc21 | -25.7% [at 8 µM] (inactive) | – |
